Screens (PubChem)
Hits are enriched below; roughly 11% of the tested compounds scored in any of these assays.
AMA1 RON2 block: AMA1-RON2 (P. falciparum) interaction inhibition. AlphaScreen AMA1-biotinylated RON2 peptide binding. Potency, µM (series often up to 58.2 µM), most hits filed as inhibitors. 0.2% of 360,000 active. AID 720542; also: nearly all actives have a fitted effect of over 45% in size
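AMA1 (3D7) with his tag at 25 nM final met compounds first, then biotinylated RON2 peptide at 25 nM; detection used donor plus acceptor beads, 10 µg/mL apiece, read by AlphaScreen after 30 min at room temperature.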
AmpC inh no detg: blocks E. coli AmpC beta-lactamase in detergent-free assay; P00811; AmpC nitrocefin hydrolysis, absorbance 480 nm, 0.0001% Triton; Potency, µM (series often up to 57.1 µM), hits mostly inhibitors; 0.52% of 330,000 active; AID 485341; also: nearly all actives have a fitted effect of over 20% in size
Target sequence (P00811 whole entry, looked up): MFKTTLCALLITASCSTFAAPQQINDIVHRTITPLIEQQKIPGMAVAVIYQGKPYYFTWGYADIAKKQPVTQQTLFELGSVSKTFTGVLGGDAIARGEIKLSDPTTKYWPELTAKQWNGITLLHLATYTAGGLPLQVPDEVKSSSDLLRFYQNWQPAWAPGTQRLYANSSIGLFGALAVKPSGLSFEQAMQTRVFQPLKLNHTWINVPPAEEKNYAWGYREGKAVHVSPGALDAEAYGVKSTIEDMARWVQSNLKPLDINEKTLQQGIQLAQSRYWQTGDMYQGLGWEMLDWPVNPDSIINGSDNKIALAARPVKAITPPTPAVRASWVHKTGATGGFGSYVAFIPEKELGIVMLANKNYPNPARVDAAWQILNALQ
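AmpC (5.3 nM in the dispensed reagent) in 20 mM phosphate pH 7.0 with 0.01% (detergent screen) or 0.0001% Triton X-100 was preincubated with compounds for 15 min at room temperature. Nitrocefin was then added from an 800 uM solution, and hydrolysis was followed at 480 nm.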
AmpC inh detg: blocks E. coli AmpC beta-lactamase in detergent assay; P00811; AmpC hydrolysis of nitrocefin, absorbance 480 nm, 0.01% Triton; Potency, µM (top dose mostly 114 µM), actives largely listed as inhibitors; 0.041% of 370,000 active; AID 485294; also: nearly all actives have a fitted effect of over 25% in size
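20 mM phosphate pH 7.0 + 0.01% (detergent screen) or 0.0001% Triton X-100; 5.3 nM AmpC reagent; cpd preinc 15 min RT; nitrocefin (800 uM stock) to start; A480 q20 s × 4 min; Activity was normalised to no-enzyme and no-compound control wells.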
HCV inh: inhibitors of hepatitis C virus infection | AID 651820 | Potency, µM (top dose mostly 41.8 µM), most hits filed as inhibitors | 3.4% of 340,000 active | Huh7.5.1 HCVcc-Cre infection, luciferase reporter, 44 h
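HCVcc-Cre virus at an moi near 0.5 was added right after compound to cells cultured 4 h from seeding (1,000 cells/well). Luciferase activity was determined 44 h later, 15 min after substrate addition at RT.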
Pf growth 96h: inhibits malaria parasite growth, 96 h; P. falciparum luciferase reporter growth, 96 h; Potency, µM (top dose mostly 28.7 µM), actives largely listed as inhibitors; 6.9% of 320,000 active
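Erythrocytes infected with luciferase-expressing P. falciparum were dispensed at 2% hematocrit and 0.05% parasitemia (final), then incubated with compounds 96 hours at 37 C in 5% CO2. Luminescence after detection reagent addition reported growth.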
Pf growth 48h: P. falciparum growth inhibition at 48 hours (one generation) | P. falciparum luciferase growth in erythrocytes, 48 h | Potency, µM (series often up to 28.7 µM), usual class: inhibitors | 5.9% of 310,000 active | AID 504832
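A one-generation exposure of luciferase-tagged malaria parasites in RPMI 1640/Albumax erythrocyte culture, 37 C and 5% CO2. Inhibition is inferred from decreased luminescence after adding detection reagent.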
Of the large screens only hits and unclear results are named; the others gave an inactive call. Calls follow the shape of the dose curve; as a rule, active = well fitted curve in the direction sought with a large enough effect; inconclusive = small, poorly fitted or top-dose-only effect, or another doubt; inactive = no such curve, though single readings can be large; an effect the other way counts as inactive or inconclusive.

N=c1c(C(=O)NC2CCCCC2)cc2c(=O)n3ccccc3nc2n1CCc1ccccc1	HCV inh inconclusive, Pf growth 96h 1.65µM, Pf growth 48h 1.47µM
Cc1cc(CN2CCC(n3nccc3NC(=O)c3ccccc3Cl)CC2)cc(C)c1O	Pf growth 48h 10µM
CC(=O)Nc1ccc(S(=O)(=O)/N=C2\C(=O)c3ccccc3C([O-])=C2n2cc[n+](-c3ccccn3)c2)cc1	Pf growth 96h 4.65µM, Pf growth 48h 1.47µM
Cc1cc(=O)[nH]c(N2CCCC2)n1	Pf growth 96h 12µM
COc1ccc2c(c1)CCc1c(C(=O)Nc3c(C)nn(Cc4ccc(Cl)cc4)c3C)noc1-2	none (no result: AMA1 RON2 block, AmpC inh no detg, HCV inh, Pf growth 96h, Pf growth 48h)
CCc1ccc(-n2nc(CO)c(C(=O)NCc3ccccc3Cl)n2)cc1	none (no result: AMA1 RON2 block, AmpC inh no detg, HCV inh, Pf growth 96h, Pf growth 48h)
COc1cc(/C=C/C(=O)O)cc(OC)c1	AmpC inh detg inconclusive
CC1(C)Cc2c(C#N)c(NCCCO)nc(-c3ccccc3)c2CO1	Pf growth 96h inconclusive (no result: Pf growth 48h)
Cc1ccc(Cn2c(SCC(C)C)nc3c2c(=O)n(C)c(=O)n3C)cc1	HCV inh inconclusive, Pf growth 48h 3.7µM (no result: Pf growth 96h)
Cc1c(O)ccc(/C(Cc2ccc3ccccc3n2)=N\N)c1O	HCV inh inconclusive, Pf growth 96h inconclusive, Pf growth 48h inconclusive
COc1ccc(C(C)(C)C)cc1NC(=O)c1cc(S(=O)(=O)N(C)C)ccc1N1CCCC1	HCV inh inconclusive, Pf growth 96h 9.3µM, Pf growth 48h 13µM
O=C(CNC(=S)N(Cc1ccccc1)Cc1cccnc1)NCc1ccccc1	Pf growth 96h inconclusive
COc1ccc(C(=O)/C=C/c2ccc(OC(=O)c3cc(OC)c(OC)c(OC)c3)cc2)cc1	HCV inh inconclusive, Pf growth 96h 4.65µM, Pf growth 48h 2.94µM
COc1ccc(Cl)cc1NC(=O)c1c(NCc2cccnc2)sc2c1CCC(C)C2 (centres undefined)	none (no result: AMA1 RON2 block, AmpC inh no detg, HCV inh, Pf growth 96h, Pf growth 48h)
Cc1c2c(cc3c1[nH]c1ccccc13)C=NCC2	HCV inh 10µM (no result: AmpC inh no detg, AmpC inh detg, Pf growth 96h, Pf growth 48h)
COC(=O)Cc1ccc(NC(=O)c2ccc(C(C)(C)C)cc2)cc1	HCV inh 2.5µM, Pf growth 96h inconclusive (no result: Pf growth 48h)
COc1ccc(-c2nn3c(=O)cc(CN4CCN(C(=O)Nc5ccc(C)c(Cl)c5)CC4)nc3s2)cc1	none (no result: AMA1 RON2 block, AmpC inh no detg, HCV inh, Pf growth 96h, Pf growth 48h)
O=C(CC(c1cccs1)N1Cc2ccccc2C1=O)Nc1ccc(Cl)cc1 (centres undefined)	none (no result: AMA1 RON2 block, AmpC inh no detg, HCV inh, Pf growth 96h, Pf growth 48h)
CC(C)[C@]1(c2ccc(Cl)cc2)ON(c2ccccc2C(F)(F)F)C1=O	Pf growth 96h 1.7µM, Pf growth 48h 1.9µM (no result: AMA1 RON2 block)
CN(C)c1ccc(-c2nc(-c3cc4cc(Cl)ccc4oc3=O)cs2)cc1	none (no result: AMA1 RON2 block, AmpC inh no detg, HCV inh, Pf growth 96h, Pf growth 48h)
O=C(COC(=O)c1ccc(CO)cc1)Nc1ccc2ccccc2c1	none
COc1ccccc1CN(C)C(=O)c1ccccc1SCC(=O)N1CCCC1	Pf growth 96h inconclusive
CCc1cc(/C(Cc2ccc3ccccc3n2)=N\O)c(O)cc1O	HCV inh inconclusive, Pf growth 96h 1.65µM
Cc1cc(=O)[nH]c(N2CCN(c3ccc(Cl)cc3)CC2)n1	HCV inh inconclusive (no result: AmpC inh no detg, AmpC inh detg, Pf growth 96h, Pf growth 48h)
CC(=O)N1CCc2c(sc(NC(=O)C3CC3)c2-c2nc3ccccc3s2)C1	AmpC inh detg inconclusive, HCV inh 13µM, Pf growth 48h inconclusive
CCOC(=O)c1ccc(NC(=S)N2CCSC2c2c(F)cc(F)cc2F)cc1 (centres undefined)	Pf growth 48h inconclusive
CCN(CC)S(=O)(=O)c1ccc(N2CCCC2)c(NC(=O)Cc2cc(OC)c(OC)c(OC)c2)c1	HCV inh inconclusive, Pf growth 96h inconclusive, Pf growth 48h 7.4µM
CCn1c2ccccc2c2cc(NC(=O)CCCN3C(=O)CCC3=O)ccc21	AmpC inh detg inconclusive, HCV inh 3.5µM, Pf growth 96h inconclusive
O=c1c2cc(N3CCOCC3)ccc2[nH]c(=S)n1CCc1ccccc1	Pf growth 96h inconclusive, Pf growth 48h inconclusive
CCN(CC)CCCNCC(=O)Nc1ccc(OC)c(Cl)c1	Pf growth 96h inconclusive, Pf growth 48h inconclusive (no result: AMA1 RON2 block, HCV inh)
Cc1cc2c(s1)c1c(C)nn(Cc3ccccc3F)c(=O)c1n2C	Pf growth 48h inconclusive (no result: AMA1 RON2 block, HCV inh)
CNC(=O)CCc1[nH]c2ccccc2c1Sc1ccccc1	Pf growth 96h 5.2µM, Pf growth 48h inconclusive
O=C1N(CCCN2C(=O)C3(OCCO3)c3ccccc32)c2ccccc2C12OCCO2	Pf growth 96h 8.3µM, Pf growth 48h inconclusive
CCOc1cc2nc(-c3ccc(OC)c(OC)c3)nc(NCCCN3CCOCC3)c2cc1OC	HCV inh inconclusive, Pf growth 96h 0.0738µM (no result: Pf growth 48h)
Cn1c(CSCc2ccccc2)nnc1SCC(=O)Nc1nccs1	Pf growth 96h 5.9µM, Pf growth 48h inconclusive
CCN1CCN(C(=S)Nc2cccc(C(F)(F)F)c2)CC1	Pf growth 96h 9.28µM
